{"source": "PubChem BioAssay AID488857", "about": "(Sanford-Burnham Center for Chemical Genomics, 2010)", "note": "Screen size: about 1,400 compounds; about 560 (40%) were called active. The set was probably picked from earlier hits. This is one part of the list. Values without a mark were called inactive.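 How the source made its calls: active means mean inhibition over duplicate tests at 10 µM above 50%; inactive means the rest.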"}
{"test": "ASC/caspase-1 reporter retest in S. cerevisiae at one dose, specificity check for NALP1 project (AID 488857)", "settings": "S. cerevisiae ASC/Caspase-1, beta-galactosidase luminescence, 24 h; at 10 µM; hits give high values"}
{"smiles": "COC(=O)N/N=C/c1ccc(-c2cccc(Cl)c2)o1", "inhibition": "80.9% (active)"}
{"smiles": "CCC(C)C(=O)N1c2ccccc2C(=C2SC(C(=O)OC)=C(C(=O)OC)S2)C(=S)C1(C)C", "note": "(stereo not drawn)", "inhibition": "51.8% (active)"}
{"smiles": "COc1ccc(S(=O)(=O)N2CCOC2CNC(=O)C(=O)NCCCN2CCOCC2)cc1C", "note": "(stereo not drawn)", "inhibition": "28.6%"}
{"smiles": "Cc1ccc(OCc2nc(-c3ccc(Cl)cc3)n[nH]2)cc1", "inhibition": "78.2% (active)"}
{"smiles": "C=C(C)COc1ccc2c(CC)cc(=O)oc2c1C", "inhibition": "61.5% (active)"}
{"smiles": "COC1=C(Nc2ccc(O)cc2)C(=O)c2ccccc2C1=O", "inhibition": "40.2%"}
{"smiles": "CCN(CCO)Cc1csc2ccc(Br)cc12", "inhibition": "55.5% (active)"}
{"smiles": "CCOC(=O)/C=C/C(=O)Nc1cccc([N+](=O)[O-])c1", "inhibition": "55.5% (active)"}
{"smiles": "O=C(Cn1cccc(C(F)(F)F)c1=O)c1ccc(Cl)cc1", "inhibition": "20.5%"}
{"smiles": "CN1/C(=C\\C(=O)c2cccs2)C(C)(C)c2ccccc21", "inhibition": "40%"}
{"smiles": "Clc1ccc(N2CCN(c3cnc4ccccc4n3)CC2)cc1", "inhibition": "29.9%"}
{"smiles": "COc1ccc(-c2nc3cnccn3c2Nc2ccc(C)cc2)cc1", "inhibition": "37.3%"}
{"smiles": "c1ccc(-c2noc(-c3ccccc3-c3ccccc3)n2)cc1", "inhibition": "23.6%"}
{"smiles": "Cc1sc(N)nc1-c1ccc(Oc2ccccc2)cc1", "inhibition": "76.5% (active)"}
{"smiles": "O=C(/C=C/c1ccccc1)/C=C/c1ccccc1", "inhibition": "54.5% (active)"}
{"smiles": "CCCCCC(=O)Nc1ccc2oc(-c3cccnc3)nc2c1", "inhibition": "58.5% (active)"}
{"smiles": "COc1ccc(/C=C\\c2onc(C)c2S(=O)(=O)N2CCC(C(=O)NCc3ccco3)CC2)cc1", "inhibition": "42%"}
{"smiles": "COC(=O)Nc1sc2nc(C)cc(C)c2c1-n1cccc1", "inhibition": "67.7% (active)"}
{"smiles": "Cc1ccc(S(=O)(=O)NCc2ccc(C(=O)NCCCN3CCC(Cc4ccccc4)CC3)cc2)cc1", "inhibition": "20.4%"}
{"smiles": "O=C(C(Cc1ccccc1)n1cccc1)N1CCN(c2ccccc2)CC1", "note": "(stereo not drawn)", "inhibition": "49.2%"}
{"smiles": "CN(CC(=O)NC(=O)NCc1ccccc1)Cc1cccc(Cl)c1Cl", "inhibition": "43.1%"}
{"smiles": "COc1ccc(CN2CC(C(=O)NCCN3CCN(c4ccccc4F)CC3)CC2=O)cc1", "note": "(stereo not drawn)", "inhibition": "29.6%"}
{"smiles": "O=C(N/N=C\\c1cccc([N+](=O)[O-])c1O)C1COc2ccccc2O1", "note": "(stereo not drawn)", "inhibition": "81.3% (active)"}
{"smiles": "COc1ccc(Cl)cc1C(=O)O/N=C(\\N)c1ccc(Cl)cc1", "inhibition": "43.9%"}
{"smiles": "CCCCCCCCCCCCCCCC[n+]1cccc2ccccc21", "inhibition": "93.7% (active)"}
{"smiles": "COc1cc(/C=C/C(=O)c2ccc(Cl)s2)cc(OC)c1O", "inhibition": "63.6% (active)"}
{"smiles": "Cc1ccc(NC(=S)Nc2ccc(Cl)c(Cl)c2)c(OC(F)F)c1", "inhibition": "45.8%"}
{"smiles": "Cc1ccc(CN2CCN(/N=C/c3cccs3)CC2)cc1", "inhibition": "28.2%"}
{"smiles": "COc1ccc(CNCC(O)(c2ccccc2)c2ccc(Cl)cc2)cc1", "note": "(stereo not drawn)", "inhibition": "60% (active)"}
{"smiles": "Cn1c(=O)c2c(nc(Sc3ncccn3)n2Cc2ccccc2Cl)n(C)c1=O", "inhibition": "26.6%"}
{"smiles": "CCOC(=O)c1nn(-c2ccc(C)cc2)cc1C(=O)c1ccccc1", "inhibition": "64.8% (active)"}
{"smiles": "Cc1cccc(/C(N)=N/OC(=O)c2cccc3ccccc23)c1", "inhibition": "52.9% (active)"}
{"smiles": "CCOC(=O)c1cc(-c2ccccc2)n(CC(=O)Nc2ccc(OC)c(OC)c2)c1C", "inhibition": "37.5%"}
{"smiles": "C=CCNCCOCCSc1ccc(Cl)cc1", "inhibition": "42.4%"}
{"smiles": "CCOc1ccc(N2C(=O)CC(N)C2=O)cc1", "note": "(stereo not drawn)", "inhibition": "70% (active)"}
{"smiles": "O=C1c2cccc(O)c2C(=O)c2c(O)cccc21", "inhibition": "59.5% (active)"}
{"smiles": "COc1ccccc1NC(=O)Nc1ccc2c(c1)nnn2C", "inhibition": "25.1%"}
{"smiles": "O=C(Cn1c(=O)oc2ccccc21)Nc1ccc(Cl)cc1", "inhibition": "33.4%"}
{"smiles": "Cn1cc(CC(=O)Nc2cccc(C#N)c2)c2ccccc21", "inhibition": "34.1%"}
{"smiles": "Cc1ccccc1Nc1cc(C)c2c(O)cccc2n1", "inhibition": "77.8% (active)"}
{"smiles": "Cc1nn(-c2ccccc2)c(Cl)c1/C=C(\\C#N)C(=O)NC(C)C", "inhibition": "68.6% (active)"}
{"smiles": "CCCNC(=O)c1nnsc1S(=O)c1ccc(Cl)cc1", "note": "(stereo not drawn)", "inhibition": "96.7% (active)"}
{"smiles": "C#C[C@]1(O)CC[C@H]2[C@@H]3CCc4cc(O)ccc4[C@H]3CC[C@@]21C", "inhibition": "79.5% (active)"}
{"smiles": "O=C(COC(=O)c1cccs1)Nc1nc(-c2ccccc2)cs1", "inhibition": "48.2%"}
{"smiles": "Cc1cccc(C(=O)NCc2ccc(S(N)(=O)=O)cc2)c1[N+](=O)[O-]", "inhibition": "30.2%"}
{"smiles": "CCCSc1nnc(C(C)C)n1N", "inhibition": "26.2%"}
{"smiles": "CCOC(=O)c1cccnc1SCC(=O)NCc1ccccc1", "inhibition": "54.2% (active)"}
{"smiles": "CCC(=O)N1CCc2cc(S(=O)(=O)N3CCc4ccccc43)ccc21", "inhibition": "37%"}
{"smiles": "O=c1sc(Nc2ccccc2)nc2ccsc12", "inhibition": "77.2% (active)"}
{"smiles": "CCCc1ccc(-c2c(C)sc(N)c2C#N)cc1", "inhibition": "51.2% (active)"}
{"smiles": "CCCn1c(-c2cccnc2Cl)nc2cc(Cl)c(Cl)cc21", "inhibition": "47.9%"}
{"smiles": "O=C(NCc1ccc(F)cc1)c1cc(-c2ccco2)on1", "inhibition": "52.4% (active)"}
{"smiles": "Cc1ccc(C(=O)Oc2ccc3c(c2)ncn3C)cc1", "inhibition": "61.9% (active)"}
{"smiles": "COC(=O)c1c(NC(=O)C2CCCO2)sc2c1CCC2", "note": "(stereo not drawn)", "inhibition": "58% (active)"}
{"smiles": "O=C(Cc1ccc(-n2c(=O)[nH]c3ccccc3c2=O)cc1)N1CCN(c2ccccc2)CC1", "inhibition": "17.4%"}
{"smiles": "CC1(C)NC(=O)N(CCCCOc2ccc3ccccc3c2Cl)C1=O", "inhibition": "48.8%"}
{"smiles": "O=C(NC(=S)NCCCN1CCOCC1)c1ccc([N+](=O)[O-])cc1", "inhibition": "37%"}
{"smiles": "CCc1ccc(OCC(=O)Nc2ccc(CN3CCCCC3)cc2)cc1", "inhibition": "55.1% (active)"}
{"smiles": "CCOC(=O)c1ccc(N2CCOCC2)c(NC(=O)COCC(=O)O)c1", "inhibition": "9.9%"}
{"smiles": "COc1cc2nc(Cl)nc(N3CCN(C)CC3)c2cc1OC", "inhibition": "30%"}
{"smiles": "O=C(N/N=C/c1ccncc1)c1cc2ccccc2o1", "inhibition": "41.4%"}
{"smiles": "N#CC1(C#N)CC(C=O)=C(N)C1(C#N)CC(=O)C12CC3CC(CC(C3)C1)C2", "note": "(stereo not drawn)", "inhibition": "35.1%"}
{"smiles": "COc1ccc(C(=O)O/N=C(\\N)Cc2ccc(Cl)cc2Cl)cc1OC", "inhibition": "72.4% (active)"}
{"smiles": "O=C(COC(=O)c1ccc(-c2ccc([N+](=O)[O-])cc2)o1)NC(=O)NC1CCCCC1", "inhibition": "46.6%"}
{"smiles": "Cc1ccc(Oc2ccccc2/C=N/O)cc1", "inhibition": "51.9% (active)"}
{"smiles": "Cn1c(SCC(=O)NC(c2ccccc2)c2ccccc2)nnc1-c1cccs1", "inhibition": "35.6%"}
{"smiles": "CC(C)c1nc(SCC(=O)Nc2ccc3c(c2)OCCO3)n[nH]1", "inhibition": "24.2%"}
{"smiles": "CC(C)N(C)CCOC(=O)c1ccccc1Br", "inhibition": "28.4%"}
{"smiles": "CCCCOc1ccccc1NC(=O)c1ccco1", "inhibition": "46.5%"}
{"smiles": "Cc1cc(Cl)c(OCCOCCN2CCC(C)CC2)c(Br)c1", "inhibition": "53.7% (active)"}
{"smiles": "O=C(N/N=C/c1ccc2c(c1)OCO2)c1cccs1", "inhibition": "68.9% (active)"}
{"smiles": "COC1=C(Nc2ccccc2)C(=O)c2ccccc2C1=O", "inhibition": "26.2%"}
{"smiles": "O=C(COc1ccc(CO)cc1Cl)Nc1ccc(F)cc1", "inhibition": "38.2%"}
{"smiles": "CC(C)N1CCC2(CC1)N=C(c1ccc3c(c1)OCO3)CC(c1cc(Cl)ccc1O)N2", "note": "(stereo not drawn)", "inhibition": "74.5% (active)"}
{"smiles": "O=C(c1ccc(Cl)c([N+](=O)[O-])c1)N(c1ccccn1)c1ccccn1", "inhibition": "23.8%"}
{"smiles": "CCSc1ncc(/C=N/Nc2ccccc2)n1C", "inhibition": "75.3% (active)"}
{"smiles": "CCOC(=O)CSc1nnc(-c2ccccc2)c(=O)[nH]1", "inhibition": "45%"}
{"smiles": "COC(=O)c1c(S(=O)(=O)NCc2ccccc2)sc(C(=O)O)c1C", "inhibition": "32.3%"}
{"smiles": "O=C(CN1CCc2ccccc2C1)NCc1ccco1", "inhibition": "36.3%"}
{"smiles": "C#CCCCCCCC#CCN(C)C", "inhibition": "33.6%"}
{"smiles": "O=S(=O)(N1CCCCC1)N1CCN(c2ccc(F)cc2)CC1", "inhibition": "45.9%"}
{"smiles": "O=C(N/N=C/c1cccc(F)c1)c1c(O)c2ccccc2[nH]c1=O", "inhibition": "38.5%"}
{"smiles": "S=C1SCN(Cc2cccnc2)CN1Cc1cccnc1", "inhibition": "89.2% (active)"}
{"smiles": "Cc1c([N+](=O)[O-])c(C(=O)Nc2ccc3c(c2)OCCO3)nn1C", "inhibition": "24.6%"}
{"smiles": "CCOC(=O)c1c(O)c2cc(Cl)ccc2n(CC)c1=O", "inhibition": "40.3%"}
{"smiles": "CCOC(=O)C[N+](CC)(CC)CC#Cc1ccccc1", "inhibition": "5.45%"}
{"smiles": "COc1ccccc1NC(=O)CCN1CCN(Cc2ccccc2)CC1", "inhibition": "45.7%"}
{"smiles": "O=C(c1ccccc1-c1ccccc1)N1CCN(c2ccccn2)CC1", "inhibition": "35.6%"}
{"smiles": "O=C1O/C(=C/c2ccccc2)c2ccccc21", "inhibition": "78.5% (active)"}
{"smiles": "COc1ccccc1C(=O)Nc1nc2nc(-c3ccccc3)cc(=O)n2[nH]1", "inhibition": "15.4%"}
{"smiles": "Clc1ccc2c(N/N=C/c3cccc(Br)c3)ccnc2c1", "inhibition": "57% (active)"}
{"smiles": "COc1cc(C(=O)CCN2CCC(c3ccccc3)C2)cc(OC)c1OC", "note": "(stereo not drawn)", "inhibition": "44.2%"}
{"smiles": "O=[N+]([O-])c1cc(Cc2ccccc2)cc(C=Nc2ccc(N3CCOCC3)cc2)c1O", "inhibition": "51.5% (active)"}
{"smiles": "COc1ccccc1-c1nnc2sc(COc3ccc(Cl)cc3)nn12", "inhibition": "56.9% (active)"}
{"smiles": "O=C1CSC(=S)N1c1ccc(O)cc1", "inhibition": "98.2% (active)"}
{"smiles": "O=C(NCCCc1ccccc1)c1ccccc1O", "inhibition": "47.4%"}
{"smiles": "CN1CCN(S(=O)(=O)c2ccc(Br)c3nsnc23)CC1", "inhibition": "45.2%"}
{"smiles": "N#CC(C#N)=C1C=CC=CN1/C(=C\\c1ccccc1Cl)C(=O)c1ccccc1", "inhibition": "17.6%"}
{"smiles": "CC1CCN(c2ccccc2NC(=O)c2ccc(N3CCOCC3)c([N+](=O)[O-])c2)CC1", "inhibition": "27.4%"}
{"smiles": "CC1=C(C(=O)Nc2ccc(Cl)cc2)C(c2ccncc2)C(C#N)=C(SCC(N)=O)N1", "note": "(stereo not drawn)", "inhibition": "30.2%"}
{"smiles": "CN1CCN(C(=O)CSc2nc3c(c(=O)n(C)c(=O)n3C)n2C)CC1", "inhibition": "31.1%"}
{"smiles": "CSc1sc(C(=O)N2CCc3ccccc32)cc1S(=O)(=O)C(C)C", "inhibition": "30%"}
{"smiles": "Cc1ccc(Nc2cc(C)nc(NCc3ccccc3)n2)cc1", "inhibition": "61.2% (active)"}
